# Measured values: publication PMC5540273 (PLoS ONE, 2017)
# System: T1, ADCK3
# T1 construct: gene CABC1
# Conditions: concentration: 1 μM, replicates: in singlicate; n = 1
# 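Note: KINOMEscan kinase panel screen.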
row,Structure (SMILES),%Inh
1,CN(C1=C(c2ccccc2)C(=O)NC1=O)c1ccccc1 [SB-334860],12%
2,Cc1cccc(-c2nc(Nc3ccc4ncsc4c3)c3ccccc3n2)n1 [GW867588],0%
3,NS(=O)(=O)CCc1cccc(Nc2nccc(-c3c(-c4cccc(NC(=O)c5c(F)cccc5F)c4)nn4ccccc34)n2)c1 [GSK336735],9%
4,CNc1ncnc2[nH]ncc12 [SKF-18355],0%
5,Cc1c2ccc(N(C)c3ccnc(Nc4cccc(S(N)(=O)=O)c4)n3)cc2nn1Cc1ccccc1.Cl.Cl [GW787226],0%
6,COc1ccc(CNC(=O)NC2CCN(c3ccnc(Nc4ccc(OC)cc4)n3)C2)cc1 (stereo not shown) [GSK1379727],3%
7,Cc1nnc(-c2ccc3occ(-c4ccc(C(C)O)cc4)c3c2)o1 (stereo not shown),0%
8,Fc1ccc(-c2nn3c(OCC(F)(F)F)cccc3c2-c2ccncc2)cc1 [GW514784],18%
9,O=C1Cc2cc(Nc3nc(NCc4cccc(S(=O)(=O)C(F)(F)F)c4)ncc3C(F)(F)F)ccc2N1,0%
10,O=C(NCCNc1ccnc(Nc2ccc(F)cc2)n1)c1cc2ccccc2s1 [GSK1379874],0%
11,Nc1nccc(-c2c(-c3ccc(F)cc3)ncn2C2CCN(CC(F)(F)F)CC2)n1 [SB-236560],0%
12,Nc1nc(-c2ccc3c(N)n[nH]c3c2)cc(N2CCCC2)n1 [GSK2227430],0%
13,O=c1cc(N2CCOCC2)nc2n(Cc3cccc(Cl)c3Cl)c(C3CC3)nn12 [GSK2358994],11%
14,N#Cc1c(N2CCOCC2)sc(-c2ccn[nH]2)c1-c1ccc(Cl)cc1,12%
15,NS(=O)(=O)c1cccc(-c2ccc3nccc(-c4cccc(S(N)(=O)=O)c4)c3c2)c1 [GW867253],0%
16,O=c1cc(N2CCOCC2)nc2n(Cc3cccc(F)c3)ccn12 [GSK2297430],9%
17,Cc1cccc(-c2nc(-c3ccc(S(C)(=O)=O)cc3)sc2-c2ccncc2)c1,0%
18,COCCNC(=O)c1ccc(-c2cc(C(=O)NC3CC3)cc(F)c2C)cc1 [GW868318],14%
19,Cc1cn2c(=O)cc(N3CCOCC3)nc2n1Cc1cccc(Cl)c1Cl [GSK2334006],7%
20,COc1ccc(COc2cc(-n3cnc4ccccc43)sc2C(N)=O)cc1 [GSK1024304],0%
21,CN1c2ccc(NCc3ccc(F)cc3)cc2-c2c(cnn2C)S1(=O)=O,10%
22,O=C(NOCC1CC1)c1ccc(F)c(F)c1Nc1ccc(I)cc1Cl,0%
